# Source: PubChem (National Center for Advancing Translational Sciences (NCATS))
# Most compounds without a hit are left out; they make up all but 9.4% or so of the library.
# Pf growth 48h – Primary qHTS for delayed death inhibitors of the malarial parasite plastid, 48 hour incubation; 310,000 tested, 5.9% active; Potency, µM (top dose mostly 28.7 µM), without a hit: at the top dose activity change, negative = inhibition, most hits filed as inhibitors; P. falciparum luciferase growth in erythrocytes, 48 h; further: on the % scale 0 is the no-effect control and ±100 the full control effect
#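 In quantitative HTS format, infected erythrocytes bearing luciferase-reporter parasites were treated for a single generation at 37 C. Luminescence after adding detection reagent served as the growth measure.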
# SARS PLP yeast – qHTS of Yeast-based Assay for SARS-CoV PLP; Potency, µM (titrated, usually from 32.9 µM), for inactives: at the top dose activity, positive = growth rescue, hits mostly activators; AID 485353, 2010; 330,000 tested, 0.19% active; S. cerevisiae expressing SARS-CoV PLpro, growth rescue; calls by dose curve; further: 0% is about no effect; nearly all actives have a fitted effect of over 55% in size
# Pf growth 96h – Primary qHTS for delayed death inhibitors of the malarial parasite plastid, 96 hour incubation; Potency, µM (series often up to 28.7 µM), for inactives: at the top dose activity change, negative = inhibition, actives largely listed as inhibitors; P. falciparum luciferase reporter growth, 96 h; 320,000 tested, 6.9% active; further: on the % scale 0 is the no-effect control and ±100 the full control effect
#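 Erythrocytes infected with luciferase-expressing P. falciparum were dispensed at 2% hematocrit and 0.05% parasitemia (final), then incubated with compounds 96 hours at 37 C in 5% CO2. Luminescence after detection reagent addition reported growth.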
# AMA1 RON2 block – qHTS for Inhibitors of AMA1-RON; Towards Development of Antimalarial Drug Lead: Primary Screen; AID 720542, 2013; 360,000 tested, 0.2% active; AlphaScreen AMA1-biotinylated RON2 peptide binding; Potency, µM (series often up to 58.2 µM), for the others: top-dose activity change, negative = inhibition, actives largely listed as inhibitors; Plasmodium falciparum AMA1 (3D7) - RON2 peptide interaction;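 further: 0% = vehicle wells and -100% = peptide control; nearly all actives have a fitted effect of over 45% in size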
#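 AMA1 (3D7) with his tag at 25 nM final met compounds first, then biotinylated RON2 peptide at 25 nM; detection used donor plus acceptor beads, 10 µg/mL apiece, read by AlphaScreen after 30 min at room temperature.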
# * marks the source's active call; other numbers are inactive results; u = inconclusive; x = not tested or not shown; ! = a repeat was not active; [ ] = another dose, or the depositor's remark. Unless noted, the call rests on the fitted dose curve; in most records, active means well fitted curve in the direction sought with a large enough effect; inconclusive means small, poorly fitted or top-dose-only effect, or another doubt; inactive means no such curve, though single readings can be large; an effect the other way counts as inactive or inconclusive. Potency means the concentration at half of the fitted maximal effect.
SMILES,Pf growth 48h,SARS PLP yeast,Pf growth 96h,AMA1 RON2 block
COc1ccccc1N1CCN(Cc2cnc(-c3ccccc3)[nH]2)CC1,-14.6%,0.0%,u,-13.8%
CC1CCC(NC(=O)Cn2cc3c(n2)CCCC3)CC1 (configuration not stated),x,-3.2%,u,2.2%
O=C(NCCCN1CCN(c2ccc(F)cc2)CC1)NC12CC3CC(CC(C3)C1)C2,x,1.5%,249.6%,-5.8%
O=C(c1cc(C(=O)NCCc2ccccc2)c(=O)n(CCc2ccccc2)c1)c1cc(Cl)ccc1O,0.828µM*,-2.0%,0.415µM*,4.8%
CCCOc1ccccc1C1NC(=O)NC(C)=C1C(=O)OCc1ccccc1 (configuration not stated),13.1µM*,9.0%,-4.3%,-13.9%
O=C(NC1CCCCC1)Oc1cccc2ccccc12,22.9%,0.9%,9.8%,10.5%
Brc1ccc(-c2nnc(-c3ccco3)o2)cc1,121.6%,-1.0%,372.5%,7.5%
O=c1c(-c2ccnn2-c2ccccc2F)cnc2n1CCS2,16.4%,2.9%,x,-3.5%
O=C(O)Cc1cn(-c2ccccc2)nc1-c1ccc(Cl)cc1,-13.2%,-1.8%,-18.1%,12.6%
O=C(Cn1c(=O)oc2ccccc21)N1CCN(c2ccccc2)CC1,12.5%,-0.9%,13.1µM*,-11.2%
O=C(CCn1c(=O)oc2ccccc21)N1CCN(C(c2ccccc2)c2ccccc2)CC1,5.86µM*,u,31.1%,-7.0%
CC(=O)c1cn(Cc2ccccc2)c(=O)[nH]c1=O,-12.3%,0.3%,-2.0%,3.5%
O=C(NCc1ccc2c(c1)OCO2)C(c1ccco1)N(C(=O)c1csnn1)c1ccccc1 (configuration not stated),-1.3%,8.2%,-26.1%,0.2%
CC1CCN(c2ccc3nnc(CCC(=O)Nc4ccc(F)cc4)n3n2)CC1,u,3.6%,u,-7.1%
CC1(C)CC(NC(=S)NC2CC2)CC(C)(C)N1,0.6%,-0.1%,u,-1.2%
COc1cc(C(=O)Nc2ccc(NC(=O)c3ccco3)nc2)cc(OC)c1OC,u,-1.7%,x,-4.3%
CCNC(=O)NC(=O)CSc1ccc(S(=O)(=O)N2CCCCC2)cn1,u,2.6%,5.22µM*,-1.8%[11.6 µM]
Cc1cc2nc(C)n(CCCNC(=O)Nc3ccc(C#N)cc3)c2cc1C,10.4µM*,2.4%,4.3%,-0.9%
CCCCCn1c(N)c(C(=O)NCc2cccs2)c2nc3ccccc3nc21,2.4%,-2.8%,u,12.8%
CCc1ccc(Nc2cc(C(=O)NCCCN3CCOCC3)c3ccccc3n2)cc1,x,5.6%,5.22µM*,11.7%
COc1ccccc1-n1c(SCC(=O)NCc2ccc3c(c2)OCO3)nc2cc([N+](=O)[O-])ccc21,u,6.3%,u,u
COc1ccc(C)cc1NC(=O)CN(Cc1nnc(-c2ccc(Cl)cc2)o1)C1CCCC1,10.4µM*,-9.9%,u,27.4%
Nc1c(C(=O)NCCCc2ccccc2)c2nc3ccccc3nc2n1Cc1cccs1,11.7µM*,-7.6%,x,96.7%
CCCC[n+]1ccn(C2=C([O-])c3ccccc3C(=O)/C2=N\S(=O)(=O)c2ccc(Cl)cc2)c1,u,0.3%,3.7µM*,-2.7%
CCCCOP(=O)(c1ccc(N(C)C)cc1)C(Nc1ccccc1)c1ccccc1 (configuration not stated),u,-75.2%,14.7µM*,u
SMILES,Pf growth 48h,SARS PLP yeast,Pf growth 96h,AMA1 RON2 block
CN(C(=S)NC(=O)c1ccc(Cl)cc1)C1CCCCC1,u,-2.8%,10.4µM*,82.3%
Cc1onc(-c2ccccc2)c1C(=O)N1CCCSC1=Nc1ccccc1,2.94µM*,-11.2%,u,0.0%
Cc1ccc(C)c(NC(=O)CN(C)C(=O)CSCc2c(C)noc2C)c1,5.2%,2.8%,7.8%,2.5%
O=C(CC1C[C@H](C(=O)N2CCCCC2)[C@@]2(CCc3ccccc3)c3[nH]c4ccccc4c3CCN2C1=O)NCc1ccco1 (some centres not stated),x,-1.6%,x,-0.6%
COc1ccc(C(Nc2ccccn2)c2c(NC(=O)c3ccco3)sc(C)c2C)cc1OC (configuration not stated),u,-11.3%,5.22µM*,-20.8%
COc1cc2c(cc1OC)-c1cc3ccc4c(c3c[n+]1CC2)OCO4,1.04µM*,-33.3%,0.147µM*,-29.2%
CCCCn1nc(C(=O)Nc2c(C)n(C)n(-c3ccccc3)c2=O)c2ccccc2c1=O,u,2.8%,14.7µM*,-3.3%
CC(C)c1ccc(S(=O)(=O)NCc2ccc3c(c2)OCO3)cc1,6.5%,-10.1%,10.4µM*,4.3%
O=C(NC1CCCC1)c1ccc(COc2ccccc2Br)o1,0.0%,u,u,0.0%
Cc1cccc(/C=N/NC(=O)c2c(-c3ccccc3)noc2C)c1O,9.28µM*,u,6.57µM*,24.0%
CCCCN(C(=O)CSCC(=O)Nc1ccc(C)cc1)c1c(N)n(CC(C)C)c(=O)[nH]c1=O,u,-2.9%,-3.3%,10.2%
CCCCc1oc2ccccc2c1C(=O)c1cc(I)c(OCCN(CC)CC)c(I)c1,8.28µM*,-19.0%,4.15µM*,-16.9%
CCC[C@@H]1C[C@@H](C(=O)N[C@@H]([C@H]2O[C@H](SC)[C@H](O)[C@@H](O)[C@H]2O)[C@@H](C)O)N(C)C1,2.69µM*,x,0.169µM*,x
c1coc(CNc2ncnc3nc[nH]c23)c1,-8.0%,0.3%,9.28µM*,-0.8%
COC(=O)Cn1nc(-c2ccccc2)c2ccccc21,27.5%,-26.0%,u,19.2%
O=c1c(Cc2c(F)cccc2Cl)c(O)ccn1C1CCCCCC1,u,0.1%,-16.9%,-1.1%
Cc1cc(C)c(C#N)c(OCC(=O)c2ccccc2)n1,u,6.8%,18.1%,-15.2%
Nn1cc(-c2ccccc2)nc1SCC(=O)N1CCN(S(=O)(=O)c2ccc3ccccc3c2)CC1,9.28µM*,0.1%,x,-0.8%
C=C[C@@H]1c2ccccc2N(S(=O)(=O)c2ccc(C)cc2)[C@H](c2ccc(OC(C)=O)cc2)C1(C#N)C#N,3.7µM*,0.4%,u,-4.5%
Cc1ccc(NC(=O)COC(=O)c2cc(=O)c3ccccc3o2)c(Br)c1,x,7.3%,x,19.8%
COc1ccc(NC(=O)CCc2nnc3ccc(N4CCN(c5cccc(OC)c5)CC4)nn23)cc1,11.7µM*,1.6%,0.329µM*,-10.4%
Cc1nc(SCC(=O)Nc2cc(S(=O)(=O)N3CCOCC3)ccc2Cl)nc(C)c1C,u,7.1%,14.7µM*,14.6%
CCOC(=O)CNC(=O)CSc1nc2cccnc2n1C1CCCCC1,-13.8%,-1.7%,9.28µM*,16.9%
